# Rin1-Abl PPI inh = inhibitors of Rin1-Abl protein binding, primary screen, biochemical, TR-FRET; 360,000 tested, 0.4% active; inhibition, % at 7.35 µM; AID 588664, 2011; in the data active = inhibition above about 5%, passing the limit was not always enough
# Neddylation inh = inhibitors of cullin neddylation, primary screen, biochemical, TR-FRET, uHTS, NAE and Ubc12; NEDD8-conjugating enzyme Ubc12 (Homo sapiens) + NEDD8-activating enzyme E1 regulatory …; calls only at 25 µM; 360,000 tested, 0.58% active; AID 651699, 2012; in the data active = inhibition above about 36%
# LEDGF integ inh = blockers of LEDGF/p75-dependent integrase strand transfer – biochemical, TR-FRET, high throughput, primary screen. HIV-1 integrase (with human LEDGF/p75). TR-FRET IN-LEDGF/p75 DNA integration, Eu/Cy5. inhibition, % at 3.7 µM. 370,000 tested, 0.64% active;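 active = inhibition above the screen-wide mean plus 3 SD, cut at about 13% in these data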;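 note: signal is the Cy5 over europium emission ratio at 671 and 618 nm; 0% = plate median of compound wells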
# proKLK7 act = proKLK7 zymogen activators, primary screen, biochemical, fluorescence intensity; Kallikrein-7 (Homo sapiens), P49862; purified proKLK7, EDANS-DABCYL substrate fluorescence; 100% is mature enzyme control, 0% vehicle; activation, % at 7 µM; 370,000 tested, 0.9% active; AID 652039, 2013;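 active = activation above the mean of all tested compounds plus 3 SD, computed per campaign excluding outliers beyond control limits, cut at about 13% in these data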
# MBD2 inh = inhibitors of MBD2 binding to methylated DNA, primary screen, biochemical, TR-FRET, DNA-binding domain, human; Methyl-CpG-binding domain protein 2 (Homo sapiens), Q9UBB5; MBD2 binding to methylated oligonucleotide; inhibition, % at 4.4 µM; 370,000 tested, 0.31% active; AID 686964, 2013; in the data active = inhibition above about 13%
# UHRF1 binding = UHRF1 methylated DNA binding inhibitors, primary screen, counter-screen for MBD2 inhibitor project, biochemical, TR-FRET, human UHRF1, single concentration; E3 ubiquitin-protein ligase UHRF1 (Homo sapiens), Q96T88; UHRF1 binding to methylated oligo; inhibition, % at 4.4 µM; 370,000 tested, 0.75% active;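 note: UHRF1 SRA domain binding a hemimethylated CpG hairpin DNA probe; 0% = median of test compound wells and 100% = reference inhibitor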
# UHRF1 ctr MBD2 = UHRF1 methylated DNA binding inhibitors, counter-screen for MBD2 inhibitor project, biochemical, TR-FRET, human UHRF1 | UHRF1 binding to methylated oligonucleotide | inhibition, % at 4.4 µM | shares compounds with MBD2 inh | AID 720530, 2013 | 1,000 tested, 25% active;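 note: UHRF1 SRA domain binding a labeled hemimethylated CpG hairpin DNA; 0% = vehicle only and 100% = reference inhibitor with vehicle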
# MBD2 confirm = inhibitors of MBD2 binding to methylated DNA, confirmation, biochemical, TR-FRET, DNA-binding domain, human | shares compounds with MBD2 inh | inhibition, % at 4.4 µM | 1,000 tested, 26% active | TR-FRET MBD2-DBD binding to methylated oligonucleotide; in the data active = inhibition above about 14%
# Starred values were filed as active, the others as inactive; i = inactive; · = no result given. In the library only some 3.1% were active in any assay of this set; here they are far more common. Cut-off read from the data, not from the text of the source, unless noted: active = inhibition above about 21%; inactive = the rest.
SMILES,Rin1-Abl PPI inh,Neddylation inh,LEDGF integ inh,proKLK7 act,MBD2 inh,UHRF1 binding,UHRF1 ctr MBD2,MBD2 confirm
CCCCN(C(=O)c1cccc(-n2cccc2)c1)c1c(N)n(Cc2ccccc2)c(=O)[nH]c1=O,2.4,i,1.4,0.4,17.6*,33.2*,43.1*,34.6*
COc1ccc(C2=Nc3ccccc3N(C(=O)c3ccc(C)cc3)C2C(=O)Nc2c(C)cccc2C)cc1 (configuration not stated),·,i,4.0,-81.8,-4.4,-4.0,·,·
Cc1nc2ccc(C(=O)Nc3ccccc3Cl)cc2s1,2.5,i,-5.3,0.3,20.4*,17.9,5.7,2.0
CC1Sc2ccccc2N(Cc2ccc(OC(F)(F)F)cc2)C1=O (configuration not stated),-0.9,i,-0.9,0.3,25.7*,17.2,5.3,5.2
Cc1ccc(C(=O)N2CCN(C(=O)CN3CCOCC3)C2)cc1,-5.0,i,1.4,-0.5,13.9*,16.7,7.1,4.0
O=C1c2ccccc2NC(c2cccc([N+](=O)[O-])c2)N1CCc1ccccc1 (configuration not stated),2.0,i,-2.7,0.4,-3.4,-1.5,·,·
CC1(Cc2ccc(OC(F)(F)F)cc2)C(=O)Nc2c(Cl)ccc(Cl)c21 (configuration not stated),-1.0,i,-5.7,-0.3,3.3,-1.5,·,·
COCCNC(=O)CCc1nnc2ccc(N3CCC(C)CC3)nn12,-0.9,i,-0.1,-0.4,2.8,-3.0,·,·
Cn1nc2c(c1C(=O)N1CCCC(C(=O)c3cc(F)ccc3F)C1)CCCC2 (configuration not stated),4.3,i,-0.3,0.1,2.0,0.8,·,·
CCCNC(=O)CN1C(=O)c2ccccc2Sc2ncccc21,-0.1,i,2.4,-0.7,1.7,-0.1,·,·
Cc1nn(C)cc1S(=O)(=O)N1CCN(c2ccccc2)CC1,-2.6,i,-8.4,-0.9,-1.4,4.1,·,·
Cc1ccc(Cc2c(-c3ccccc3)nc3cc(C)ccn23)cc1,-2.1,i,-3.8,-2.3,16.7*,26.9*,13.3,5.5
Cc1ccc(-c2nc3ccc(C)cn3c2CC2CCCCC2)cc1,·,i,2.1,-1.6,13.4*,21.7*,7.0,2.2
CC(=O)c1cccc(OCC(=O)N(C)CC(=O)NCc2ccco2)c1,-0.5,i,30.1*,0.2,22.3*,49.4*,43.0*,17.8*
Cc1ccc(C)c(S(=O)(=O)N2CCN(c3ncccn3)CC2)c1,-1.8,i,-2.3,0.7,15.2*,2.7,8.5,3.1
Fc1ccc(COc2cccc(CNCc3ccncc3)c2)cc1,-6.7,i,-7.0,0.3,37.7*,-0.4,-0.4,1.4
Cc1ccc(S(=O)(=O)Nc2cccc3c2O[C@H](CN(C)C(=O)Nc2cccc4ccccc24)[C@H](C)CN([C@H](C)CO)C3=O)cc1,-2.2,i,-1.5,-7.3,-1.4,-6.5,·,·
CC(C)n1nnnc1C1c2ccccc2OCC(=O)N1Cc1cccc(C(F)(F)F)c1 (configuration not stated),·,·,-2.8,0.2,3.5,1.4,·,·
O=C(c1ccco1)N(CCO)Cc1cc2cc3c(cc2[nH]c1=O)OCO3,-0.6,i,7.8,0.4,-1.3,2.0,·,·
CCOc1ccccc1OCC(=O)Nc1ccc(S(=O)(=O)Nc2ncccn2)cc1,4.5,i,-1.5,0.0,5.4,2.5,·,·
CCCCC(=O)Nc1ccc(N2CCN(c3ccc(F)cc3)CC2)cc1,1.2,i,5.5,0.6,33.9*,3.7,3.4,1.7
